# Compound activity: PubChem BioAssay, The Scripps Research Institute Molecular Screening Center
# The list is not random: actives were taken first. Their share in the collection is about 3.5%.
# TEAD-YAP block: TEAD-YAP interaction inhibition, primary screen, TEAD-YAP interaction inhibitor project, luminescence, HEK-TIYL cells; inhibition, % at 9.12 µM; 640,000 compounds, 1.4% hits; TEAD-Gal4/YAP UAS-luciferase luminescence; in the data active means inhibition above about 32%;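 further: 0% = median of test compound wells and 100% = reference inhibitor wells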
# MITF primary: MITF inhibitors, primary screen, biochemical, AlphaScreen, human; Microphthalmia-associated transcription factor (Homo sapiens), O75030; AlphaScreen MITF homodimerization, bead proximity signal; inhibition, % at 2.6 µM; 650,000 compounds, 0.91% hits; AID 1259374, 2018; in the data active means inhibition above about 50%;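 further: 0% = vehicle wells with protein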
# FBW7 act: FBW7 E3 ligase activators, primary screen, biochemical, AlphaScreen, human; F-box/WD repeat-containing protein 7 (Homo sapiens), Q969H0; AlphaScreen FBW7–phospho-cyclin E peptide binding, activator screen; normalized activity (activation), % at 26.1 µM; 650,000 compounds, 0.13% hits; AID 1259310, 2017; in the data active means normalized activity above about 1.9%;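 further: purified mutant Fbw7 with reduced substrate affinity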
# GPR151 activ: activators of human GPR151, primary screen, cell-based, PathHunter beta-arrestin, luminescence; G-protein coupled receptor 151 (Homo sapiens), Q8TDV0; PathHunter beta-arrestin GPR151 cells; activation, % at 11.2 µM; 650,000 compounds, 1% hits; in the data active means activation above about 4.9%;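 further: 0% = median of compound wells and 100% = cells with positive control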
# Target sequence (Q8TDV0 whole entry, looked up): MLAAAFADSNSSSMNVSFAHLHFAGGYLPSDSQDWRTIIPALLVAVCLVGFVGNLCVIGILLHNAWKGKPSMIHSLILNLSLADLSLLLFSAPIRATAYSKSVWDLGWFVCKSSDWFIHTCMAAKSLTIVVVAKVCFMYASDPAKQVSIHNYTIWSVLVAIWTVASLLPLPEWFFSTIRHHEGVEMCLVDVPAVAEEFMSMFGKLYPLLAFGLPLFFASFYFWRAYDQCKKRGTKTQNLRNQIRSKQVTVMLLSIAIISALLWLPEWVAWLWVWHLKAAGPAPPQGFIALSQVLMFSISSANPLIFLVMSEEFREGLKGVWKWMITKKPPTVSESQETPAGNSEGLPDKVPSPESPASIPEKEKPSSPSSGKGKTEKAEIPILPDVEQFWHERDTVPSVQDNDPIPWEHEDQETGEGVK
# MITF inh conf: MITF inhibitors, retest of hits, confirmation, biochemical, AlphaScreen, triplicate | inhibition, % at 2.6 µM | shares compounds with MITF primary | AlphaScreen MITF homodimerization, biotin/His-MITF beads | AID 1259372, 2018 | 4,700 compounds, 16% hits;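 active means inhibition above a cutoff derived from the DMSO control wells, cut at about 28% in these data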;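 further: 0% = MITF dimer wells with DMSO only; inhibitors lower the bead chemiluminescence by keeping MITF from dimerizing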
# AS interf DR: AlphaScreen optical interference compounds, dose response, counter-screen, biochemical, HTS. AlphaScreen optical interference counterscreen, cell-free. 480 compounds, 6% hits. IC50, µM. shares compounds with MITF primary; call rule not given here
# AlphaScreen intf2: AlphaScreen optical interference compounds, counter-screen for MITF inhibitor project, biochemical, triplicate; shares compounds with MITF primary; AID 1259376, 2018; LysRS AlphaScreen counterscreen, signal interference; inhibition, % at 2.6 µM; 4,700 compounds, 7.6% hits;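 active means inhibition above a cutoff derived from the DMSO control wells, cut at about 30% in these data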
# Starred values were filed as active, the others as inactive; . = not tested or not shown; ! = not confirmed by another sample.
SMILES,TEAD-YAP block,MITF primary,FBW7 act,GPR151 activ,MITF inh conf,AlphaScreen intf2,others
CCN1CCN(Cc2ccccc2OC)CC1,-3.0,-67.0,-0.1,0.2,.,.,
N/C(=N\[N+](=O)[O-])N/N=C\c1ccc(-c2ccc(O)c(C(=O)O)c2)o1,-8.2,74.6*,-0.9,-0.8,79.1*,10.9,AS interf DR=>6.48
COc1ccccc1CN1CCN(Cc2ccccc2Br)CC1,-16.0,71.2*,0.0,-1.7,1.9,6.0,
Cc1ccc(N2C(=O)c3cccc(F)c3C2=O)c(C(=O)c2ccc(Br)cc2)c1,3.5,1.5,-0.3,0.6,.,.,
Cc1ccc(N2C(=O)CC(=O)NC2=O)cc1,-1.2,82.5*,-0.1,-0.9,-2.5,3.9,
CCOC(=O)C1=C(C)NC(C)=C2C(=O)Oc3ccccc3C12 (stereo not drawn),0.5,-3.2,0.1,0.5,.,.,
CCC(C)N1CCN(Cc2ccccc2Br)CC1 (stereo not drawn),9.5,82.8*,0.4,-1.1,10.3,8.7,
O=[N+]([O-])c1ccccc1CN1CCN(Cc2ccc(F)cc2)CC1,-23.2,67.9*,-0.1,0.3,15.9,17.8,
COc1ccc2[nH]c(C)c(CCNCc3cccc(OC)c3OC)c2c1,12.6,51.9*,0.1,0.7,3.1,6.1,
CC(=O)c1ccc(N2CCN(Cc3ccccc3F)CC2)cc1,-0.8,51.4*,1.0,0.5,-3.8,4.0,
CCC1CN(C)CCC1(O)c1ccccc1 (stereo not drawn),9.4,9.7,0.0,1.4,.,.,
CCC(C)N1CCN(Cc2ccc(OC)c(Br)c2)CC1 (stereo not drawn),26.5,82.3*,-0.1,1.9,24.1,13.8,
COc1ccccc1CN1CCN(Cc2ccccc2C)CC1,-7.8,78.4*,-0.2,-0.1,6.5,8.6,
CN(C)CCN1C(=O)C2C3C=CC(C2C1=O)C1C2C(=O)N(CCN(C)C)C(=O)C2C31 (stereo not drawn),-0.2,1.9,-0.1,1.5,.,.,
COc1ccc(N2CCN(Cc3cccc(OC)c3)CC2)cc1,4.9,34.4,-0.4,1.4,.,.,
O=C(NCCN1CCN(C(=O)Cc2cccs2)CC1)c1cccs1,3.4,8.6,-0.1,0.9,.,.,
CSc1ccc(CN2CCN(Cc3ccccc3)CC2)cc1,5.0,53.8*,-0.6,1.4,8.3,2.0,
CCOC(=O)C1C2NC(=S)N(c3c(C)cccc3C)C1(C)Oc1c(Cl)cc(Cl)cc12 (stereo not drawn),-13.6,-1.3,-0.2,1.5,.,.,
Cc1ccccc1-n1c(/C=C/c2ccco2)nc2ccc(I)cc2c1=O,9.4,5.0,-0.1,0.3,.,.,
Cc1ccc(C(c2c(O)[nH]c(=O)[nH]c2=O)N2CCCC2)cc1 (stereo not drawn),-3.0,10.5,-0.2,0.0,.,.,
CN1C2CCC1CC(NC(=O)c1ccccc1)C2 (stereo not drawn),-27.7,0.3,-0.1,-0.5,.,.,
O=c1[nH]c(=S)n(Cc2ccco2)c(O)c1C=NCc1cccs1,-2.6,19.3,0.1,0.1,.,.,
Nc1c(C(=O)O)cc([N+](=O)[O-])cc1[N+](=O)[O-],-5.1,1.5,-0.1,0.0,.,.,
CN1C2CCC1CC(OC(=O)CNC1CCCCC1)C2 (stereo not drawn),-5.1,55.4*,0.0,2.6,7.9,14.2,
O=P(O)(O)C(Cl)(Cl)P(=O)(O)O,-7.2,77.1*!,-0.2,1.4,62.5*,-7.3,
SMILES,TEAD-YAP block,MITF primary,FBW7 act,GPR151 activ,MITF inh conf,AlphaScreen intf2,others
COc1ccc(OC)c(CN2CCN(C(=O)COc3ccc(Br)cc3)CC2)c1,-0.7,79.9*,0.0,2.5,-13.1,-1.6,
OCCN1CCN(Cc2cccc(Cl)c2Cl)CC1,-7.5,65.2*,-0.1,-1.2,-1.7,-0.1,
CN(N=O)c1cc(O)ccc1O,7.0,77.7*,-0.3,1.5,62.2*,-19.4,AS interf DR=>6.48
CCOc1cc(CN2CCN(C(C)CC)CC2)ccc1OC (stereo not drawn),-5.6,74.0*,0.1,1.3,-3.0,-8.6,
O=C1NC(=O)C(=Cc2cc(Cl)ccc2OCc2ccc(C(=O)O)cc2)C(=O)N1,0.0,5.3,-0.8,1.2,.,.,
Cc1ccc(OCC(=O)N2CCN(Cc3cccc(C)c3)CC2)cc1,7.6,51.2*,0.0,0.5,1.4,2.6,
COc1cccc(N2CCN(Cc3ccccc3F)CC2)c1,-1.9,60.1*,0.2,-1.6,-10.5,-4.4,
Cc1ccc(NP(=O)(NC(=O)c2cccn2C)Nc2ccc(C)cc2)cc1,8.0,12.1,0.0,3.8,.,.,
CC(=O)c1ccc(N2CCN(Cc3ccc(F)cc3)CC2)cc1,-11.0,30.1,-0.1,-0.4,.,.,
O=C1CC(=O)N(c2ccc(Br)cc2)C(=O)N1,-4.5,-0.5,-0.1,-1.4,.,.,
CSc1nnc(C2CCCNC2)n1C (stereo not drawn),3.0,-2.5,0.0,-0.2,.,.,
CC(=O)c1ccc(-c2ccc(C=C3C(=O)NC(=S)NC3=O)o2)cc1,-11.6,28.3,-0.3,-0.2,.,.,
C1COCCOCCOCCOCCO1.C1COCCOCCOCCOCCO1.[Cl-].[Cs+].[O]=[Cr](=[O])=[O],-3.1,57.3*,0.1,2.0,19.4,7.3,
C=COCCNC(=S)N1CCCCC1c1cccnc1 (stereo not drawn),-3.0,14.8,0.2,-0.9,.,.,
Cc1ccc(OCC(=O)N2CCN(Cc3ccc(Br)cc3)CC2)cc1,4.5,70.3*,-0.1,1.3,15.5,19.2,
O=[N+]([O-])c1ccccc1CN1CCN(c2ccc(F)cc2)CC1,5.0,54.4*,-0.2,-0.2,-2.0,-0.7,
CCC(C)N1CCN(Cc2ccccc2C)CC1 (stereo not drawn),2.8,83.2*,-0.1,-0.1,15.0,20.6,
Cc1ccccc1CN1CCN(C)CC1,0.9,-6.8,0.0,0.6,.,.,
Cc1ccc2sc(N(CCN3CCOCC3)C(=O)COc3ccccc3)nc2c1C,-48.2,-11.9,0.0,-0.6,.,.,
C=CCOC(=O)C1=C(C)OC(N)=C(C#N)C12C(=O)Nc1ccc(C)cc12 (stereo not drawn),1.5,2.9,-0.1,0.0,.,.,
CCOC(=O)C1C2NC(=S)N(c3ccccc3)C1(C)Oc1cc(OC)ccc12 (stereo not drawn),-8.1,52.5*,-0.6,-0.5,47.1*,29.7,AS interf DR=>6.4
Fc1cccc(F)c1CN1CCN(c2ccccc2)CC1,5.8,56.3*,0.0,-1.0,2.9,-7.4,
Cc1ccccc1CN1CCN(c2ccc(F)cc2)CC1,-1.6,9.8,0.4,0.8,.,.,
O=[N+]([O-])c1ccc(N2CCCC2)c2ccccc12,3.1,14.4,-0.2,0.6,.,.,
Fc1ccc(CN2CCN(Cc3ccc(Cl)cc3)CC2)cc1,9.8,68.4*,0.1,-0.3,1.6,15.6,
COc1ccc(OC)c(NC(=S)NCCc2cnc[nH]2)c1,-10.5,3.0,-0.4,-0.5,.,.,
Brc1ccc(CNCCc2c[nH]c3ccccc23)cc1,6.7,54.9*,0.7,3.4,10.6,18.6,
